Compound activity deposited in PubChem by The Scripps Research Institute Molecular Screening Center.
hcDAF12 agonist – H. contortus DAF-12 nuclear receptor activators, primary screen, cell-based, luminescence, HEK293, lit1-tk-luc reporter; activation, % at 6.8 µM; HEK293 hcDAF-12 lit1-tk-luc reporter; 0% DMSO, 100% Δ7-dafachronic acid; actives 1.4% (n = 370,000);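 active = activation above the mean of all tested compounds plus 3 SD, cut at about 5.5% in these data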;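 note: 100% = response to 3 µM Δ7-dafachronic acid high control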
DAX1 inh-1 – DAX1 (NR0B1) inhibitors on StAR promoter, primary screen, cell-based, luminescence, SF-1 (NR5A1), full-length DAX-1. HEK293T StAR-luciferase reporter, SF-1/DAX-1 repression relief. inhibition, % at 6.8 µM. actives 1.1% (n = 370,000). AID 652010, 2013;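 active = inhibition above the mean over all tested compounds plus 3 SD, cut at about 3.6% in these data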;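 note: 0% = DAX-1 cells with DMSO and 100% = cells lacking DAX-1 with DMSO; higher inhibition means more luminescence from relief of DAX-1 repression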
hgDAF12 agonist – H. glycines DAF-12 receptor agonists, primary screen, cell-based, luminescence, HEK293, GAL4 fusion, UAS-luciferase. actives 1.8% (n = 370,000). AID 687014, 2013. activation, % at 6.8 µM. HEK293 GAL4-hgDAF12 UAS-luciferase reporter, agonist luminescence; normalized to butyrate control. Nuclear hormone receptor DAF-12 (Heterodera glycines), GAL4 fusion;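 active = activation above a cutoff set at the mean of all screened compounds plus 3 SD, cut at about 10% in these data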;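 note: 0% = DMSO wells and 100% = sodium butyrate wells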
DAX1 inh-2 – DAX1 (NR0B1) inhibitors, primary screen, cell-based, HEK293, Gal4-DAX1, luciferase luminescence; Nuclear receptor subfamily 0 group B member 1 (Homo sapiens), P51843; HEK293 Gal4-DAX1 luciferase reporter; inhibition, % at 6.75 µM; actives 0.99% (n = 340,000);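 active = inhibition above the mean over all tested compounds plus 3 SD, cut at about 4.2% in these data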;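 note: 0% = DAX1-transfected cells with DMSO and 100% = empty-vector control cells with DMSO; inhibition shows as a rise in luminescence from relieved DAX1 repression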
ssDAF12 agonist – S. stercoralis DAF-12 nuclear receptor activators, primary screen, cell-based, luminescence, HEK293, GRIP1 co-expression, lit1-tk-luc | Nuclear hormone receptor DAF-12 (Strongyloides stercoralis) | HEK293 ssDAF-12/GRIP1 lit1-tk-luc reporter; % of 3 µM dafachronic acid response | activation, % at 6.8 µM | actives 1% (n = 370,000);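 active = activation above the mean over all tested compounds plus 3 SD, cut at about 0.9% in these data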;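 note: 0% = DMSO-only wells and 100% = 3 µM delta7-dafachronic acid wells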
DAX1 conf – DAX1 (NR0B1) inhibitors relieving SF-1 repression, confirmation, cell-based, luminescence, HEK293T, full-length DAX-1, SF-1 activated StAR promoter. actives 87% (n = 2,400). shares compounds with DAX1 inh-1. HEK293T StAR-promoter luciferase reporter, SF-1/DAX-1 repression. inhibition, % at 6.8 µM;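 active = inhibition above the average of every tested compound plus 3 SD, cut at about 3.8% in these data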;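 note: 0% = DAX-1 cells with DMSO and 100% = no DAX-1 control cells with DMSO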
Target sequence (P51843 whole entry, looked up): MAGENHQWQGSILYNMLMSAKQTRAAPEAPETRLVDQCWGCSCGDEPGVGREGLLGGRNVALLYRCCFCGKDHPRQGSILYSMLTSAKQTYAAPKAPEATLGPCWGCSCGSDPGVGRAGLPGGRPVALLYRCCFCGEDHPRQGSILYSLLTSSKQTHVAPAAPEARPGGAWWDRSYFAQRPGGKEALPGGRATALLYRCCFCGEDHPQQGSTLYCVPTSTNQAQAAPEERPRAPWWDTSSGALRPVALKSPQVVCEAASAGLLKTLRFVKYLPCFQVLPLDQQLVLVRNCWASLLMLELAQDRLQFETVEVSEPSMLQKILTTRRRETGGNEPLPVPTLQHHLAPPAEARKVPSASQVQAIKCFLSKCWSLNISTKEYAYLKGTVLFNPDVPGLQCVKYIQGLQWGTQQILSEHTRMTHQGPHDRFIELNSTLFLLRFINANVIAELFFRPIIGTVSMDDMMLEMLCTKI
SF1 mutant ctr – StAR reporter signal changes without DAX1, counter-screen for DAX1 inhibitor project, cell-based, luminescence, AF-2 mutant SF-1, transactivation | shares compounds with DAX1 inh-1 | HEK293 StAR-luciferase, SF-1 AF2 mutant | inhibition, % at 6.8 µM | actives 78% (n = 2,400);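 active = inhibition above the mean of all tested compounds plus 3 SD, cut at about 3% in these data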;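 note: 0% = DAX-1 transfected cells with DMSO and 100% = cells without DAX-1 with DMSO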
Starred values were filed as active, the others as inactive; / = not tested or not shown. A selection: hits, their analogues and other compounds. The true share with any hit is near 4.1%.

SMILES | hcDAF12 agonist | DAX1 inh-1 | hgDAF12 agonist | DAX1 inh-2 | ssDAF12 agonist | DAX1 conf | SF1 mutant ctr
CNC(=S)N=Nc1c(O)[nH]c2ccccc12 | 5.6* | -1 | 0 | 0 | -1 | / | /
Cc1cc(NS(=O)(=O)c2ccc(NC(=O)/C=C/c3ccccc3)cc2)nc(C)n1 | 0 | 1 | -2 | 1 | -1 | / | /
O=C(c1ccc(-c2ccccc2Cl)o1)N1CCC1 | 1 | 5.1* | 8 | 1 | 0 | 5.7* | 4.3*
CCOc1ccc(/C=N/NS(=O)(=O)c2ccc(C)cc2)cc1OC | -2 | 0 | -2 | 1 | 0 | / | /
COc1ccc(/C=C2\Sc3ccc(C(=O)NCCCN4CCCC4)cc3N(C)C2=O)cc1OC | -1 | 4.6* | 2 | 1 | -1 | 6.0* | 0
COC(=O)C[C@@H]1CC[C@@H]2[C@@H](COc3ccc(NC(=O)Nc4ccccc4)cc3C(=O)N2C)O1 | -1 | -1 | -4 | / | -1 | / | /
Cc1cc(C)cc(NC(=O)C(=O)NCCCN2CCCC2=O)c1 | 5.8* | 7.1* | 6 | 2 | 0 | 5.1* | 5.3*
COc1cccc(C(CC2=CCCCC2)NC(=O)C(F)(F)F)c1 (stereo unspecified) | -1 | 0 | 2 | / | -1 | / | /
Cc1ccc(NC(=S)N=Nc2c(O)[nH]c3ccccc23)cc1 | 0 | -1 | -4 | 0 | -2 | / | /
COc1cc(C(=O)N/N=C(\C)c2ccc(NC(=O)Cc3ccccc3)cc2)ccc1O | 4 | 6.9* | 8 | 1 | 1.1* | 6.2* | 4.2*
O=C(Nc1ccc(Br)cc1)NC1CCCCCCC1 | 1 | 5.1* | 11* | 2 | 0 | 9.1* | 6.0*
CC(=Nc1ccccc1)C1=C(O)C(Cc2ccccc2)NC1=O (stereo unspecified) | 4 | 8.2* | 4 | 2 | 1 | 31* | -5
S=C1NCN(CC2CC2)CN1 | -2 | 1 | 0 | / | 0 | / | /
COC(=O)C1=C(C)N(C)C(=NCc2cc(OC)c(OC)c(OC)c2)NC1c1cccc(F)c1 (stereo unspecified) | 0 | 0 | 1 | / | -1 | / | /
C=CCN1C(=O)[C@H](CC(=O)NCc2ccc(C)o2)[C@@]2(C(=O)OCC)CCCC=C12 | 1 | -1 | 1 | / | -1 | / | /
COc1cc(C)ccc1OCc1cc(C(=O)N2CCCCCCC2)no1 | 2 | 4.6* | 9 | 1 | 1 | 5.4* | 3.5*
O=C(NCc1csc(-c2cccs2)n1)c1ccccc1 | 1 | 0 | 2 | 2 | -1 | / | /
O=C(Nc1ccccc1)Nc1c(-c2ccccc2)nc2ncccn12 | -1 | -1 | -3 | / | -1 | / | /
COc1ccc(-c2ccc(NC(=O)c3ccco3)cc2)nn1 | 3 | 9.0* | 8 | -4 | 0 | 13* | 1
C[C@H](O)[C@@H]1C(=O)N2CCc3c([nH]c4ccccc34)[C@@H]2C[C@@H]1N(C)Cc1ccc(Cl)cc1 | 1 | 6.2* | 3 | 0 | -1 | 1 | 0
CCOc1cccc2cc(-c3csc(NC(=O)CCC(=O)NCCN4CCCCC4C)n3)c(=O)oc12 (stereo unspecified) | 5 | 6.5* | 23* | 3 | 1 | 14* | 7.0*
Cc1cc(C)nc(NC(=O)c2ccc(C)c([N+](=O)[O-])c2)n1 | -1 | 0 | 0 | -1 | -1 | / | /
C/C(=N\NC(=O)c1ccco1)c1ccc(NC(=O)c2cccs2)cc1 | 2 | 4.7* | 11* | 1 | 0 | -1 | -1
CCN(CC)S(=O)(=O)c1ccc(NC(=O)CCN2C(=O)C3CC=CCC3C2=O)cc1 (stereo unspecified) | -1 | 5.2* | 2 | 1 | -1 | 1 | 1
CC(=O)Nc1cccc(-c2nc3ccccc3o2)c1 | -2 | 1 | 1 | -2 | -1 | / | /
SMILES | hcDAF12 agonist | DAX1 inh-1 | hgDAF12 agonist | DAX1 inh-2 | ssDAF12 agonist | DAX1 conf | SF1 mutant ctr
O=C(NCc1ccncc1)c1nc(-c2cccs2)no1 | -2 | -1 | 0 | 0 | -1 | / | /
Cc1cccc(NC(=O)Nc2cccc3ccccc23)c1 | -2 | 0 | 2 | 2 | -1 | / | /
O=C1c2ccccc2C(=O)N1CC(O)CN1CCOCC1 (stereo unspecified) | 1 | -1 | -1 | 0 | 3.9* | / | /
CCNC(=S)NNC(=O)c1csc(CC)c1 | -1 | 0 | 6 | 7.0* | -1 | / | /
CC(=O)c1cccc(NC(=O)/C(=C\c2ccco2)NC(=O)c2ccco2)c1 | -1 | 4.9* | 0 | 1 | -1 | 1 | 1
CN1CCCCC(NC(=O)CSc2ccccc2)C1=O (stereo unspecified) | 0 | 1 | 4 | / | -1 | / | /
COc1cccc(NC(=O)c2c(F)cccc2F)c1 | 1 | 1 | 7 | -1 | -1 | / | /
CCOc1ccc(NC(=O)c2ccc3c(c2)N(C)CCS3)cc1 | 1 | 5.0* | 10 | 2 | -1 | 5.0* | 3
Cn1c(N)c(C(=O)CN2CCN(S(=O)(=O)c3ccccc3C#N)CC2)c(=O)n(C)c1=O | -2 | -1 | -2 | 0 | -1 | / | /
COc1ccccc1C(C#N)N1N=C(C)CC1c1ccccc1 (stereo unspecified) | -1 | 0 | -1 | 1 | -1 | / | /
O=C(Nc1cccnc1)c1noc2c1CCCC2 | 2 | 2 | 6 | 0 | -1 | / | /
Cc1cc(OCc2cc(C(=O)N3CCCCCC3)no2)cc(C)c1Cl | 4 | 5.5* | 8 | 1 | 1 | 7.1* | 4.1*
O=C(CCS(=O)(=O)c1ccccc1)N(CCCN1CCOCC1)c1nc2ccc(F)cc2s1 | 1 | 6.7* | 9 | 0 | -1 | 5.5* | 2
COc1ccc(OC)c(C(=O)c2coc3ccc(OC(C)=O)cc23)c1 | -1 | 0 | -2 | 0 | -1 | / | /
